According to PubChem BioAssay (NCI):
Compounds without any hit were thinned out: in the full panel of roughly 83,000, 20% have a hit.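 Step 1: grow cells in 96-well plates. Step 2: add test compound at a single concentration. Step 3: incubate 48 h. Step 4: record percent growth.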 A number with no mark means an inactive call. Activity calls are given as the source filed them.

tested on: TK-10 renal; test: NCI-60 one-dose screen, 48 h (100 = growth as untreated, 0 = no growth, -100 = all killed); details: 10 µM unless noted
Procedure: Growth inhibition of the TK-10 human tumor cell line is measured as a screen for anti-cancer activity. Cells are grown in 96 well plates and exposed to the test compound for 48 hours. Compounds are tested at a single concentration, which is 10^-5 M for most compounds. The reported endpoint is percent growth (GI% or GIPRCNT), where numbers from 0 - 100% represent growth inhibition, and numbers from -100% - 0 represent cell death. For example, a value of 40 represents 60% growth inhibition. A value of 0 means no net growth occurred over the course of the experiment. A value of -40 indicates 40% of cells at the beginning of the experiment died by the end of the experiment. A value of -100 means all cells are dead at the end of the experiment.
NCI-60 Human Tumor Cell Lines Screen was performed using the standard one-dose NCI protocol, which is described in more detail at https://dtp.cancer.gov/discovery_development/nci-60/default.htm.
Compounds with GIPRCNT values below 10 were considered active. Activity score was based on GIPRCNT using the following formula: […]
Score is 0 for GIPRCNT values of 100 or above, 50 for GIPRCNT values of 0, and 100 for GIPRCNT values of -100.

| Compound | growth |
| --- | --- |
| COc1cccc2c1O/C(=C\c1c([N+](=O)[O-])ncn1C)C2=O | 109% |
| O=C(c1ccccc1)c1ccccc1Cl | 94.6% |
| COc1ccc(OC)c2c1[nH]c(=O)c1c3ccccc3cn21 | -83.4% (active) |
| COc1ccc(OC)c(NC(=O)c2cc3oc4ccccc4c3cc2O)c1 | 135% |
| C[C@]12CC[C@@H]3c4ccc(O)cc4CC[C@H]3[C@@H]1CC[C@@H]2NS(=O)(=O)c1cccc(Br)c1 | 75.4% |
| O=C(/C=C/c1cccnc1)/C=C/c1cccnc1 | 17.3% |
| COC(=O)CCC1=C(C)/C(=C/c2[nH]c(-c3ccc[nH]3)cc2OC)N=C1C | 28.1% |
| c1cnc2n[nH]c(Nc3ncnc4c3sc3ncccc34)c2c1 | 103% |
| CN1COc2ccc3ccccc3c2C1 | 105% |
| O=C(Nc1ccc(Oc2ccc(NC(=O)Nc3ccc([N+](=O)[O-])cc3)cc2)cc1)Nc1ccc([N+](=O)[O-])cc1 | 15.1% |
| CCOC(=O)c1c(NC(=O)C2CCCCC2C(=O)O)sc2c1CCCC2 (stereo not given) | 113% |
| Nc1ncc(-c2cnn(C3CCNCC3)c2)cc1-c1nc2cc(Cl)ccc2o1 | -94.1% (active) |
| S=c1[nH]nc2sc3ccccc3n12 | 126% |
| N#Cc1c(N)[nH]c(S)c1C#N | 111% |
| O=[N+]([O-])c1ccc(N/N=C/c2c(O)ccc3ccccc23)nc1 | 47.3% |
| CC[C@]1(O)CC2CN(CCc3c([nH]c4ccccc34)[C@@](C(=O)OC)(c3cc4c(cc3OC)N(C)[C@H]3[C@@](O)(C(=O)OC)[C@H](OC(C)=O)[C@]5(CC)C=CCN6CC[C@]43[C@@H]65)C2)C1 (stereo not given in full) | 62.6% |
| COc1ccc(C2CC(c3cccc(Nc4ccnc5cc(Cl)ccc45)c3)=NN2C=O)cc1 (stereo not given) | 41.5% |
| COc1ccc2c(c1)C(=O)c1c-2c(OCCN(C)C)nc2cc(OC)ccc12 | 28.5% |
| C[C@@H]1CC[C@H]2[C@@H](C)C(O)O[C@@H]3O[C@]4(C)CC[C@@H]1[C@]32OO4 (stereo not given in full) | 27.3% |
| Cc1cc(N2CCOCC2)nc(N2CCOCC2)n1 | 92.2% |

| Compound | growth |
| --- | --- |
| COC(=O)c1ccc2c(c1)nc(-c1ccc(O)c(OC)c1)n2-c1cc(C(C)(C)C)[nH]n1 | 116% |
| CN(C)c1cccc2c(S(=O)(=O)N[C@H]3CC[C@H]4[C@@H]5CCc6cc(O)ccc6[C@H]5CC[C@]34C)cccc12 | 51.1% |
| OC(c1cc(C(F)(F)F)nc2c(C(F)(F)F)cccc12)C1CCCCN1 (stereo not given) | 11.9% |
| CN(C)c1ccc(/C=C\c2ccnc3ccccc23)cc1 | 55.9% |
| O=C(Nc1cccc([N+](=O)[O-])c1)c1cccc(C(=O)Nc2cccc([N+](=O)[O-])c2)c1 | 65.5% |
| Clc1ccc2c(Nc3ccc4oc(NCCN5CCCC5)nc4c3)ccnc2c1 | 103% |
| COc1ccc(C(=O)/C=C/c2c(Cl)nc3c(c(C)nn3-c3ccccc3)c2-c2ccc(Br)cc2)cc1 | 106% |
| CC/C=C\C=C/C(=O)N/C=C/CC1Cc2cccc(O)c2C(=O)O1 (stereo not given) | 109% |
| CCC(C)(C)C(=O)O[C@H]1C[C@@H](C)C=C2C=C[C@H](C)[C@H](CC[C@@H]3C[C@@H](O)CC(=O)O3)[C@H]21 | 83.1% |
| O=C1/C(=C/c2ccc([N+](=O)[O-])s2)Oc2ccc(Br)cc21 | -25.3% (active) |
| Clc1ncn[nH]1 | 93.8% |
| COc1ccc(-c2nc3sccn3c2-c2ccnc(S(C)(=O)=O)n2)cc1 | 117% |
| CN(C)c1nc(-c2ccco2)n2nc(-c3ccco3)cc2n1 | 90.3% |
| NC(=O)SCC(=O)Nc1ccccc1-c1ccccc1 | 106% |
| COc1cc(/C=C/C(=O)Nc2cccnc2Nc2cc(OC)c(OC)c(OC)c2)cc(OC)c1OC | 116% |
| Cc1nn(-c2ccc(Cl)cc2)c2nc3c(nc12)C(=O)c1ccccc1-3 | 94.1% |
| c1ccc(-n2nnnc2-c2cccc3ccccc23)cc1 | 13.8% |
| CC(C)[C@H]1CC[C@H]2[C@@H](CC[C@H]3[C@](C)(CN)CCC[C@]23C)C1 | 89.6% |
| Cc1ccc(C(C)C)cc1NC(=O)Nc1ccc([N+](=O)[O-])cc1 | 16.8% |
| Cn1cc(-c2csc(-c3cn(C)c4ncccc34)n2)c2cccnc21 | 92.2% |
